The source of these data is PubChem BioAssay (NCI).

About 83,000 compounds went through this panel and 20% of them were active in at least one assay; those are over-represented in the sample as a whole.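 Treatment: one concentration, 48 hours, 96-well format. Scoring: percent growth, with anything below 10 considered active.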 Unmarked numbers belong to inactive results. Activity calls are given as the source filed them.

Among the test systems are DU-145 prostate; K-562 leukemia; MALME-3M melanoma; MDA-MB-231 breast; RXF 393 renal; SF-268 CNS; SF-295 CNS; SF-539 CNS; UACC-257 melanoma; M14 melanoma; HCT-15 colon; HT29 colon; SNB-75 CNS; SNB-19 CNS; U251 CNS; PC-3 prostate; SK-MEL-5 melanoma; UACC-62 melanoma; LOX IMVI melanoma; SK-MEL-28 melanoma.
Assay in all cases: NCI-60 one-dose screen, 48 h (100 = growth as untreated, 0 = no growth, -100 = all killed)
Holding throughout (settings): 10 µM unless noted

Take `c1nc(SC2=NCCN2)c2[nH]cnc2n1`: the growth with DU-145 prostate was 37.3%; in the experiment with K-562 leukemia it was 14.3%; in the experiment on MALME-3M melanoma, 47.3%; in the experiment with MDA-MB-231 breast, 37.7%; with RXF 393 renal, 59.7%; with SF-268 CNS, 46.5%. Further, the growth was 29.1% in the experiment on SF-295 CNS; 24.3% with SF-539 CNS; 66.8% with UACC-257 melanoma; 14.7% in the experiment on M14 melanoma; 57.8% in the experiment with HCT-15 colon; 35.3% with HT29 colon. The growth in the experiment with SNB-75 CNS was 52.7%; with SNB-19 CNS, 103%; with U251 CNS it was 79.4%; with PC-3 prostate, 57.5%; with SK-MEL-5 melanoma, 79.1%; with UACC-62 melanoma, 19.1%. For the same molecule, the growth was 6.53% (active) in the experiment on LOX IMVI melanoma and 95.4% with SK-MEL-28 melanoma.

Consider `COc1ccc(C2=NN(C(=O)COc3ccc(Cl)cc3)C(O)(c3cc(F)c(Cl)cc3Cl)C2)cc1OC` (stereo not given), for which the growth is 9.5% (active) with DU-145 prostate; -66.5% (active) with K-562 leukemia; 6.18% (active) in the experiment on MALME-3M melanoma; 30% with MDA-MB-231 breast; -90.8% (active) in the experiment with RXF 393 renal; 4.05% (active) with SF-268 CNS. In addition, the growth in the experiment with SF-295 CNS was 75.7%; in the experiment with SF-539 CNS, 30.5%; in the experiment on UACC-257 melanoma, 107%; in the experiment with M14 melanoma it was -13.4% (active); in the experiment with HCT-15 colon, 4.88% (active); with HT29 colon, -75.9% (active). The growth was 3.94% (active) with SNB-75 CNS; 62.7% in the experiment with SNB-19 CNS; 55.5% in the experiment on U251 CNS; 32.1% in the experiment with PC-3 prostate; 65.4% in the experiment on SK-MEL-5 melanoma; 52.5% in the experiment on UACC-62 melanoma. Moreover, the results for the growth in the experiment with LOX IMVI melanoma and in the experiment on SK-MEL-28 melanoma were -35.6% (active) and -51.6% (active), respectively.

As for `COc1cc(NS(=O)(=O)c2ccc(N)cc2)ncn1`, the growth in the experiment on DU-145 prostate was 118%; with K-562 leukemia, 92.9%; in the experiment with MALME-3M melanoma, 97.4%; in the experiment with MDA-MB-231 breast, 94.7%; with RXF 393 renal, 112%; in the experiment with SF-268 CNS, 109%. Further, the growth is 102% with SF-295 CNS; 112% with SF-539 CNS; 106% with UACC-257 melanoma; 107% with M14 melanoma; 108% with HCT-15 colon; 120% in the experiment on HT29 colon. The growth was 104% in the experiment with SNB-75 CNS; 99.8% with SNB-19 CNS; 102% in the experiment with U251 CNS; 99.8% in the experiment with PC-3 prostate; 103% in the experiment on SK-MEL-5 melanoma; 99.1% in the experiment with UACC-62 melanoma. In addition, the growth in the experiment with LOX IMVI melanoma is 94.3%; with SK-MEL-28 melanoma, 121%.

Turning to `Cc1cn(C2CC(N=[N+]=[N-])C(COP(=O)(O)OP(=O)(O)OP(=O)(O)O)O2)c(=O)[nH]c1=O` (stereo not given), the growth in the experiment with DU-145 prostate is 114%; with K-562 leukemia it was 83.5%; in the experiment with MALME-3M melanoma it was 87.9%; in the experiment on MDA-MB-231 breast, 118%; in the experiment on RXF 393 renal, 127%; in the experiment on SF-268 CNS, 103%. In addition, the growth in the experiment on SF-295 CNS is 80.7%; with SF-539 CNS it was 114%; with UACC-257 melanoma, 108%; in the experiment with M14 melanoma it was 57.7%; in the experiment on HCT-15 colon, 120%; with HT29 colon, 99.8%. Also, the growth with SNB-75 CNS was 85.3%; with SNB-19 CNS it was 102%; in the experiment with U251 CNS it was 109%; with PC-3 prostate, 92.4%; in the experiment on SK-MEL-5 melanoma, 106%; in the experiment on UACC-62 melanoma it was 112%. Further, the growth in the experiment with LOX IMVI melanoma was 101%; in the experiment with SK-MEL-28 melanoma it was 99.1%.

For the molecule `CCN(CC)CCNC(=O)c1c(C)[nH]c(/C=C2\C(=O)Nc3cc(NC(=O)NC(=O)c4ccc(OC)cc4F)ccc32)c1C`, the growth with DU-145 prostate is 97.3%; in the experiment on K-562 leukemia it was 10.9%; with MALME-3M melanoma, 108%; with MDA-MB-231 breast, 77.8%; with RXF 393 renal, 66.4%; in the experiment on SF-268 CNS, 102%. For the same molecule, the growth is 117% in the experiment on SF-295 CNS; 94.7% in the experiment with SF-539 CNS; 111% with UACC-257 melanoma; 105% with M14 melanoma; 72.7% in the experiment on HCT-15 colon; 31.7% in the experiment on HT29 colon. Further, the growth is 94% with SNB-75 CNS; 92.4% with SNB-19 CNS; 92.8% with U251 CNS; 86.8% with PC-3 prostate; 85.3% in the experiment with SK-MEL-5 melanoma; 104% in the experiment with UACC-62 melanoma. For the same molecule, the growth is 97% in the experiment with LOX IMVI melanoma and 99.7% with SK-MEL-28 melanoma.

Take `C=C1C(=O)O[C@H]2[C@H]1CC/C(COC(=O)OC/C1=C/CC[C@@]3(C)O[C@H]3[C@H]3OC(=O)[C@@H](CN(C)C)[C@@H]3CC1)=C\CC[C@@]1(C)O[C@@H]21`: the growth was 15.3% in the experiment with DU-145 prostate; 1.85% (active) in the experiment with K-562 leukemia; -34.7% (active) in the experiment with MALME-3M melanoma; -10.4% (active) in the experiment on MDA-MB-231 breast; -81.5% (active) with RXF 393 renal; 63.1% in the experiment on SF-268 CNS. Also, the growth with SF-295 CNS is 94.7%; in the experiment with SF-539 CNS, -12.1% (active); with UACC-257 melanoma, -28% (active); with M14 melanoma, -22.9% (active); in the experiment with HCT-15 colon, 1.8% (active); in the experiment on HT29 colon it was -8% (active). Moreover, the growth is 91% in the experiment with SNB-75 CNS; 80.3% in the experiment with SNB-19 CNS; 60.6% in the experiment with U251 CNS; 72.7% with PC-3 prostate; 46.9% with SK-MEL-5 melanoma; -28.1% (active) in the experiment with UACC-62 melanoma. Moreover, the figures for the growth in the experiment with LOX IMVI melanoma and in the experiment on SK-MEL-28 melanoma were -72.3% (active) and -18.3% (active), respectively.

In the case of `COc1cc2c(cc1OCCCCC(=O)Nc1ccc(-c3nc4ccccc4s3)cc1)N=C[C@@H]1CCCN1C2=O`, the growth in the experiment with DU-145 prostate was 3.12% (active); with K-562 leukemia it was -17.6% (active); in the experiment on MALME-3M melanoma it was -80.2% (active); with MDA-MB-231 breast it was 14.7%; in the experiment on RXF 393 renal, -83% (active); in the experiment with SF-268 CNS, 7.56% (active). Also, the growth is 18.3% in the experiment on SF-295 CNS; -46.6% (active) in the experiment with SF-539 CNS; -47.1% (active) in the experiment with UACC-257 melanoma; -59.3% (active) with M14 melanoma; 10.6% in the experiment on HCT-15 colon; -9.12% (active) in the experiment on HT29 colon. Further, the growth in the experiment on SNB-75 CNS is -67.7% (active); in the experiment on SNB-19 CNS, 14.1%; in the experiment on U251 CNS, 7.5% (active); in the experiment with PC-3 prostate, -4.92% (active); in the experiment with SK-MEL-5 melanoma, -99.3% (active); in the experiment on UACC-62 melanoma, -70.9% (active). For the same molecule, the growth in the experiment with LOX IMVI melanoma is 1.99% (active); in the experiment on SK-MEL-28 melanoma, -44% (active).

Turning to `Nc1nc(Cl)cc(NCCCCNc2cc(Cl)nc(N)n2)n1`, the growth with DU-145 prostate is 104%; in the experiment on K-562 leukemia, 101%; in the experiment with MALME-3M melanoma, 145%; with MDA-MB-231 breast, 114%; with RXF 393 renal it was 123%; with SF-268 CNS, 112%. Besides, the growth with SF-295 CNS is 121%; in the experiment with SF-539 CNS, 96.5%; in the experiment on UACC-257 melanoma, 105%; in the experiment with M14 melanoma, 117%; in the experiment with HCT-15 colon, 114%; in the experiment on HT29 colon, 109%. For the same molecule, the growth with SNB-75 CNS was 108%; with SNB-19 CNS, 101%; in the experiment on U251 CNS it was 99.6%; with PC-3 prostate, 95.8%; in the experiment with SK-MEL-5 melanoma it was 111%; with UACC-62 melanoma it was 101%. The values for the growth in the experiment on LOX IMVI melanoma and in the experiment with SK-MEL-28 melanoma were 96.9% and 118%, respectively.
